Compound activity deposited in PubChem by National Center for Advancing Translational Sciences (NCATS).
Rows were chosen to be rich in hits. Some 14% of all compounds tested hit in one or more screens of this group.
MARV entry inh – inhibitors of Marburg virus binding or cell entry. AID 540276. Potency, µM (top dose mostly 37.8 µM), inactives show at the highest dose activity change, negative = inhibition, usual class: inhibitors. Marburg virus pseudotyped entry inhibition, cell reporter. 1.8% of 300,000 active; calls by dose curve; tested in HEK293 cells; also: potency is read from the fitted curve at half-maximal effect
HCV inhibitor – inhibitors of hepatitis C virus infection; Huh7.5.1 HCVcc-Cre infection, luciferase reporter, 44 h; Potency, µM (doses to about 41.8 µM), inactives show top-dose activity change, negative = inhibition, usual class: inhibitors; 3.4% of 340,000 active; AID 651820; also: potency is read from the fitted curve at half-maximal effect
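Antiviral activity was scored by luciferase reporter output from cells infected with HCVcc-Cre (~0.5 moi) in presence of compound, 44 h infection period, cells seeded 1,000/well 4 h prior.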
Pf growth 96h – inhibits malaria parasite growth, 96 h. P. falciparum luciferase reporter growth, 96 h. Potency, µM (titrated, usually from 28.7 µM), inactives show at the top dose activity change, negative = inhibition, actives largely listed as inhibitors. 6.9% of 320,000 active. AID 504834; also: potency is read from the fitted curve at half-maximal effect
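Infected RBCs, 2% Hct / 0.05% parasitemia final; luciferase-reporter P. falciparum; cpd 96 h, 37 C, 5% CO2; luciferase detection reagent; luminescence.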
Pf growth 48h – P. falciparum growth inhibition at 48 hours (one generation); P. falciparum luciferase growth in erythrocytes, 48 h; Potency, µM (doses to about 28.7 µM), for inactives: top-dose activity change, negative = inhibition, usual class: inhibitors; 5.9% of 310,000 active; also: potency is read from the fitted curve at half-maximal effect
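Cell-based growth assay: transgenic P. falciparum expressing firefly luciferase, cultured in red cells within RPMI 1640 containing 0.5% w/v Albumax, 24 mM bicarbonate and gentamycin. A drop in luciferase activity indicates inhibition.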
LASV entry inh – blocks Lassa virus binding to or entry into cells | Lassa virus pseudotype entry inhibition, cell reporter | Potency, µM (highest dose often 37.9 µM), for inactives: at the highest dose activity change, negative = inhibition, usual class: inhibitors | AID 540256 | 1.2% of 300,000 active; calls by dose curve; tested in HEK293 cells; also: potency is read from the fitted curve at half-maximal effect; nearly all actives have a fitted effect of over 50% in size
HCMV antiviral – blocks human cytomegalovirus replication; HFF cells, HCMV-luciferase reporter, 72 h; stronger effect = lower value; activity change, negative = inhibition, % at 57.5 µM; 4.5% of 410,000 active; in the data active = activity change below about -60%; inconclusive = no clear call, values can overlap the other calls; inactive = above about -39%
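Steps: HFFs plated, 16 h 37C; compounds added; HCMV-luciferase added to MOI 1 PFU/cell; 72 h 37C; OneGlo reagent, 5 min room temperature; luminescence read, normalized to controls.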
* hit, by the source's call; ? = inconclusive; · = no result shown; ! = not active in a repeat; [ ] = another dose, or the depositor's remark. Unless noted, calls follow the shape of the dose curve; as a rule, active = well fitted inhibition curve with a large enough effect; inconclusive = small, poorly fitted or top-dose-only effect, or another doubt; inactive = no such curve, though single readings can be large or run the other way. % is scaled to controls: 0 for no effect and ±100 for the full control effect.

SMILES	MARV entry inh	HCV inhibitor	Pf growth 96h	Pf growth 48h	LASV entry inh	HCMV antiviral
CCC(C(=O)NC1CCCC1)N(C(=O)Cn1nnc(-c2ccc(C)o2)n1)c1ccc(F)cc1 (stereo not drawn)	?	-23.2%	11.7µM*	-2.0%	-19.4%	-18.4
C=CCOC(=O)Nc1nc(CCNC(=O)OCc2ccccc2)c(C(=O)O)s1	·	·	·	·	·	1.7
COc1ccc(-c2nc(C)sc2CC(=O)O)cc1OC	25.2%[46.1 µM]	17.7%	34.3%	-5.7%	3.0%	-24.2
N#Cc1ccc(C(=O)Nc2nc3ccccc3[nH]2)cc1	10µM*	-1.7%	155.8%	63.2%	?	89.6
COCCCN1C(=O)c2oc3ccccc3c(=O)c2C12C(=O)N(C)c1ccccc12 (stereo not drawn)	-6.4%[46.1 µM]	·	·	·	2.0%[46.1 µM]	8.8
CCn1cnc2sc(C(=O)N3CCN(Cc4ccc5c(c4)OCO5)CC3)c(C)c2c1=O	7.4%	·	-7.7%	1.7%	·	5.5
CCCCCNC(=O)C(c1ccc(C(F)(F)F)cc1)n1c(=O)c(-c2ccco2)nc2ccccc21 (stereo not drawn)	·	·	·	·	·	15.2
Cc1c(C(=O)N2CCN(c3ccccc3)CC2)sc2ncnc(N3CCN(c4ccccn4)CC3)c12	1.8%[46.1 µM]	?	30.0%	?	5.2%	9.0
Cc1ccc2nc(NC(=O)COC(=O)c3ccccn3)sc2c1	9.3%[46.1 µM]	17.9%	147.2%	166.9%	?	19.3
CC(=O)n1cc([C@H]2C=C(C(=O)N3CCN(Cc4ccc5c(c4)OCO5)CC3)O[C@@H](OCc3ccc(CO)cc3)C2)c2ccccc21	·	?	3.29µM*	4.65µM*	·	-27.0
CCOc1ccc(NC(=NCc2ccc3c(c2)OCO3)SC2CC(=O)N(c3ccccc3)C2=O)cc1 (stereo not drawn)	?	?	?	?	10.5%	-0.9
CN(C)c1ccc(C=c2c3ccccc3n3c2c2c([n+]3C)CCCC2)cc1	4.47µM*	?	·	·	7.94µM*	-99.5*
CCOc1ccc(NC(=O)CN(C)C(=O)C2CCCC2)cc1OCC	·	-15.3%	0.0%	-16.4%	·	-17.9
COc1ccc(-c2cn[nH]c2-c2ccc(OCc3ccccc3)cc2O)cc1	?	?	?	?	3.55µM*	-71.4*
CC(=O)Nc1ccc(S(=O)(=O)NCCNS(=O)(=O)c2ccc(NC(C)=O)cc2)cc1	·	6.1%	?	-3.7%	·	-7.1
O=C1[C@H]2[C@@H]3[C@@H](O)[C@H](O)CC(=NOCc4ccccc4)[C@H]3CC[C@H]2C(=O)N1C1CCCCC1	-25.4%[14.2 µM]	·	·	·	?	·
O=C(Nc1ccccn1)NC1CCS(=O)(=O)C1 (stereo not drawn)	-15.6%	-1.1%	10.4%	9.1%	?	-102.9*
Cc1nn(Cc2ccc(C(=O)NN)o2)c(C)c1Cl	·	12.6µM*	?	-17.9%	·	22.5
CCC1NC(=O)c2cc3ccccc3cc2-n2c1nc1cc(C)cc(C)c1c2=O (stereo not drawn)	·	·	·	·	·	-10.3
CN(C)c1ccc(Sc2ccc3nc(N)nc(N)c3c2)cc1	·	·	·	·	·	-92.1*
CC(N)c1csc(Nc2ccc(C(=O)NCCO)cc2)n1 (stereo not drawn)	·	·	·	·	·	18.1
Cc1sc2ncnc(N3CCC(C(=O)Nc4cc(C(F)(F)F)ccc4OCC(F)(F)F)CC3)c2c1C	·	7.94µM*	·	·	·	41.5
CC(=O)Nc1cccc(NC(=O)c2ccco2)c1	-1.1%	-1.7%	?	26.2%	6.9%	-19.4
COC(=O)c1ccc2nc(C)cc(Nc3ccc(O)cc3)c2c1	2.3%[46.1 µM]	·	·	·	-1.1%[46.1 µM]	-2.2
COc1cccc(NC(=O)C(=O)NCC2CCCN2S(=O)(=O)c2ccccc2)c1 (stereo not drawn)	?	11.2µM*	-11.6%	44.9%	?	60.3
SMILES	MARV entry inh	HCV inhibitor	Pf growth 96h	Pf growth 48h	LASV entry inh	HCMV antiviral
COc1ccc(Cl)cc1NC(=S)NCCN1CCOCC1	·	-10.6%	-5.8%	-8.4%	·	-3.9
CC(C)N1CCc2c(sc(NC(=O)c3nc4ccccc4s3)c2C(N)=O)C1	1.8%[46.1 µM]	?	56.1%	-18.5%	?	-35.8
C[C@H](CO)N1C[C@H](C)[C@@H](CN(C)CC2CC2)Oc2c(NS(=O)(=O)c3ccc(F)cc3)cccc2C1=O	·	?	·	·	·	22.2
COc1cc2sc(-c3ccccc3OC)c(-c3ccc(O)cc3)c2cc1OC	·	11.2µM*	·	·	·	48.8
COCCCNc1nc(N)c([N+](=O)[O-])c(Nc2cc(OC)ccc2OC)n1	?	-20.2%	?	-24.7%	-12.6%	-16.7
Fc1ccccc1-c1cc2ncccc2cn1	·	-2.1%	111.7%	125.6%	·	53.3
COC(=O)c1c(C)cc(C)n2c1nc1ccccc12	-8.2%	?	7.38µM*	11.6%	5.9%	6.9
Cc1ccc(-c2cc(C(F)F)nc(N3CCOCC3)n2)cc1	?	5.62µM*	?	?	-4.7%[46.1 µM]	-39.1
CC(C)(C)C1=Nn2c(nnc2-c2ccccc2F)SC1	0.6%	-0.8%	?	?	16.0%	22.2
Cc1cc(C)nc(/N=C(\N)Nc2ccc(S(=O)(=O)Nc3nccc(C)n3)cc2)n1	6.3%[46.1 µM]	?	4.15µM*	44.3%	-5.0%	-33.0
CC(=O)Nc1ccc(S(=O)(=O)Oc2ccc(/C=N/NC(=O)c3ccc(Cl)cc3)cc2)cc1	-12.9%	3.98µM*	?	13.1µM*	-1.0%	-4.1
CS(=O)(=O)c1ccc(C(=O)OCC(=O)NC(=O)C2CCCCC2)cc1[N+](=O)[O-]	?	-0.8%	?	?	?	-77.2*
CCCN1CCC(NCc2cn(C)nc2-c2ccc(Oc3ccccc3)cc2)CC1	4.8%	11.2µM*	?	1.65µM*	·	?
CC1C/C(=C/c2ccco2)C(=O)/C(=C/c2ccco2)C1 (stereo not drawn)	?	1.4%[0.335 µM]	8.28µM*	50.1%	-4.2%	·
CN(C)c1ccc(/C=N\NC(=O)c2csnn2)cc1	14.1µM*	-2.8%	154.0%	285.8%	?	93.9
COc1ccc(-c2c(-c3ccc4c(c3)OCO4)c3ccccc3n2C)cc1	·	?	·	·	·	-38.6
CCOC(=O)C1=C(C)NC2=C(C(=O)C(C(=O)OCC)C(c3ccccc3OC)C2)C1c1ccccn1 (stereo not drawn)	-2.4%	-7.5%	3.7µM*	4.15µM*	-13.8%	-3.9
CCOC(=O)c1nnn(-c2nonc2N)c1CN1CCCC1	-18.7%[46.1 µM]	8.9%	0.657µM*	-12.8%	1.9%[46.1 µM]	6.7
CC(C)(O)CC[C@@H](O)[C@](C)(O)C1CC[C@@]2(O)C3=CC(=O)[C@]4(O)C[C@@H](O)[C@@H](O)C[C@]4(C)C3CC[C@]12C (stereo partly drawn)	·	12.7%	11.2%	-3.3%	·	-4.0
CC(=O)Nc1ccc(S(=O)(=O)NCC(=O)NCCc2ccc(S(N)(=O)=O)cc2)cc1	4.0%[46.1 µM]	13.3%	0.828µM*	-10.2%	-3.6%[46.1 µM]	-31.9
CCCCC(=O)Nc1nnc(S(=O)(=O)N(C)Cc2ccc(Cl)cc2)s1	·	·	·	·	17.7%[46.1 µM]	0.0
Cn1cc(CN(C(=O)Nc2ccccc2)C2CCCCC2)c2ccccc21	-3.4%[46.1 µM]	·	·	·	?	-105.0*
